HT1080 IDH1KD tx – kills HT-1080 cells with IDH1 knockdown. HT-1080 IDH1 knockdown viability, ATP luminescence, 48 h. Potency, µM (top dose mostly 46.1 µM), inactives show at the top dose activity, negative = toxicity, actives largely listed as cytotoxic. hit rate 2% among 360,000. AID 686971;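 also: potency is read from the fitted curve at half-maximal effect; 0% = DMSO wells and -100% = cell-free medium wells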
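Cytotoxicity counter-line: IDH1KD HT-1080, 48 h, CellTiter-Glo. Curves classed by r2, magnitude and activity.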
ATXN2 expr inh – ATXN2 expression inhibition. HEK-293 ATXN2-luciferase reporter, luminescence, 24 h. hit rate 0.72% among 360,000. Potency, µM (highest dose often 57 µM), for inactives: top-dose activity change, negative = inhibition, actives largely listed as inhibitors; also: potency is read from the fitted curve at half-maximal effect; % is scaled to controls: 0 for no effect and ±100 for the full control effect; nearly all actives have a fitted effect of over 55% in size
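ATXN2-luciferase reporter cells (luciferase flanked by upstream and downstream ATXN2 gene portions) were treated 24 h at 37 °C with compounds at up to 57 uM. SteadyGlo luminescence gave expression; GF-AFC fluorescence gave viability.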
ATXN viability – cell viability loss in ATXN counter-screen | S2 cells (HEK-293 line with an ATXN2-luciferase reporter) viability, CellTiter-Fluor protease fluorescence, 24 h | Potency, µM (highest dose often 56.7 µM), most hits filed as cytotoxic | hit rate 0.49% among 400,000; also: potency is read from the fitted curve at half-maximal effect; nearly all actives have a fitted effect of over 40% in size
HT1080NT lethal – kills 2HG-producing HT-1080-NT fibrosarcoma cells; HT-1080-NT fibrosarcoma viability, CellTiter-Glo ATP luminescence, 48 h; Potency, µM (doses to about 46.1 µM), inactives show at the top dose activity, negative = less viability, most hits filed as cytotoxic; hit rate 1.6% among 360,000; AID 686970;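 also: NT is the 2HG producing partner of a matched IDH1 knockdown line; potency is read from the fitted curve at half-maximal effect; 0% = DMSO-treated cells and -100% = media-only wells without cells; nearly all actives have a fitted effect of over 55% in size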
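HT-1080-NT; 750 cells/well; 5% FBS RPMI; 48 h compound, 37 degrees C; CellTiter-Glo luminescence; curve fitting and curve-class assignment.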
HepG2 tox – HepG2 cytotoxicity, counter-screen for TGF-b inhibitors | HepG2 CAGA-GFP viability, ATP luminescence, 18 h | Potency, µM (top dose mostly 46.1 µM), without a hit: top-dose activity change, negative = cytotoxicity, usual class: cytotoxic | hit rate 0.76% among 410,000 | AID 588856; also: potency is read from the fitted curve at half-maximal effect
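HepG2 CAGA-GFP cells (1000/well, DMEM with 1% FBS) received compound, then TGF-beta at 500 pg/mL final, and were incubated 18 hours at 37 degrees C. Viability was read by CellTiter-Glo luminescence. Media-only wells were set as complete cell-killing and DMSO as no toxicity.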
TGFb SMAD3 inh – blocks TGF-b signaling | HepG2 CAGA-GFP TGF-b/SMAD3 reporter, GFP fluorescence, 18 h; TGF-beta stimulated, 500 pg/mL final | Potency, µM (top dose mostly 46.1 µM), for the others: at the highest dose activity, negative = inhibition, most hits filed as inhibitors | hit rate 1.2% among 410,000; also: potency is read from the fitted curve at half-maximal effect; % is scaled to controls: 0 for no effect and ±100 for the full control effect; nearly all actives have a fitted effect of over 65% in size
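GFP signal (ex488/em500-530) from TGF-beta-stimulated HEPG2 CAGA-GFP cells, 500 pg/mL final, 18 h at 37 degrees C in DMEM plus 1% FBS, normalized to unstimulated and DMSO-stimulated controls.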
SKNSH spheroid – kills SK-N-SH neuroblastoma spheroids in orthogonal 3D test. hit rate 70% among 65. SK-N-SH 3D spheroid viability, PI/Hoechst imaging, 72 h. shares compounds with ATXN2 expr inh. Potency, µM (titrated, usually from 30.7 µM), usual class: inhibitors
SJGBM2 3D viab – SJ-GBM2 spheroid viability loss, orthogonal 3D screen; shares compounds with ATXN2 expr inh; SJ-GBM2 3D spheroid viability, PI/Hoechst imaging, 72 h; Potency, µM (titrated, usually from 30.7 µM), actives largely listed as inhibitors; hit rate 80% among 65; AID 1347136
Daoy 3D tox – kills Daoy spheroids in orthogonal 3D test. Daoy 3D spheroid viability, PI/Hoechst imaging, 72 h. hit rate 50% among 65. Potency, µM (titrated, usually from 30.7 µM), usual class: inhibitors. AID 1347137. shares compounds with ATXN2 expr inh
TC32 3D caspase – activates caspase in TC32 3D spheroids; Potency, µM (doses to about 30.7 µM), most hits filed as inhibitors; hit rate 30% among 65; TC32 3D spheroids, caspase-3/7 fluorescence imaging, 24 h; shares compounds with ATXN2 expr inh
TC32 3D tox – TC32 3D spheroid viability loss; Potency, µM (highest dose often 30.7 µM), hits mostly inhibitors; shares compounds with ATXN2 expr inh; hit rate 60% among 65; TC32 3D spheroid viability, PI/Hoechst imaging, 72 h
MG63 spheroid – kills MG-63 (6-TG R) spheroids in orthogonal 3D test; AID 1347140; shares compounds with ATXN2 expr inh; hit rate 50% among 65; MG-63 (6-TG R) 3D spheroid viability, PI/Hoechst imaging, 72 h; Potency, µM (series often up to 30.7 µM), most hits filed as inhibitors
RD 3D tox – kills RD rhabdomyosarcoma spheroids in orthogonal 3D test; shares compounds with ATXN2 expr inh; RD rhabdomyosarcoma 3D spheroid viability, PI/Hoechst imaging, 72 h; Potency, µM (series often up to 30.7 µM), most hits filed as inhibitors; hit rate 50% among 65
Active calls of the source: *; i = inactive; u = inconclusive; x = no result shown. A selection: hits, their analogues and other compounds. The true share with any hit is near 3.9%. Calls follow the shape of the dose curve; as a rule, active = well fitted curve in the direction sought with a large enough effect; inconclusive = small, poorly fitted or top-dose-only effect, or another doubt; inactive = no such curve, though single readings can be large; an effect the other way counts as inactive or inconclusive.

SMILES	HT1080 IDH1KD tx	ATXN2 expr inh	ATXN viability	HT1080NT lethal	HepG2 tox	TGFb SMAD3 inh	others
Cn1c(=O)oc2cc(S(=O)(=O)N3CCc4ccccc43)ccc21	u	-19%	i	-15%	-3%	-26%
CN(C)C(=O)Oc1ccnc2cc(Cl)ccc12	10%	-5%	i	-1%	5%	2%
COC(=O)c1c(C)n(Cc2ccccc2)c2ccc(O)cc12	-15%	0%	i	-22%	-6%	4%
CNCC(O)c1ccc(OC(=O)C(C)(C)C)c(OC(=O)C(C)(C)C)c1 (configuration not stated)	-13%	-2%	i	-6%	-32%	-2%
CC(N)Cc1ccc2c(c1)OCO2 (configuration not stated)	x	x	i	x	x	x
OC(c1ccccc1)(c1ccccc1)C1CCNCC1	-2%	8%	i	-19%	21%	1%
COc1cccc2c1C(=O)c1c(O)c3c(c(O)c1C2=O)C[C@@](O)(C(=O)CO)C[C@@H]3O[C@H]1C[C@H](N)[C@H](OC2CCCCO2)[C@H](C)O1 (some centres not stated)	x	1.5µM*	x	x	-14%	u	SKNSH spheroid=0.29µM*;SJGBM2 3D viab=0.72µM*;Daoy 3D tox=1.4µM*;TC32 3D caspase=1.4µM*;TC32 3D tox=1µM*;MG63 spheroid=u;RD 3D tox=u
COc1cc(/C=C/[N+](=O)[O-])ccc1O	u	-26%	u	u	-51%	u
CCOC(=O)c1c(C=O)c2ccccc2n1Cc1ccccc1F	u	-23%	i	-24%	-5%	-16%
CCOCCC(=O)Nc1ccc2c(c1)c(=O)n(C)n2Cc1cccc(C(F)(F)F)c1	14%	9%	i	u	5%	6%
C[C@H](CO)N1C[C@H](C)[C@H](CN(C)C(=O)N[C@H](C)c2ccccc2)OCc2ccccc2-c2c(n(C)c3ccccc23)C1=O	-8%	-18%	u	-3%	-24%	-10%
Cc1cccc(OCC(=O)Nc2cc(-c3ccccc3F)nn2-c2ccccc2)c1	x	-23%	u	x	-4%	1%
